In the library only some 4.7% were active in any assay of this set; here they are far more common.
hDAT+cocaine: changed hDAT dopamine uptake under cocaine IC80, either direction, primary screen, cocaine antagonist project, cell-based, LLC-PK1 hDAT, [14C]-dopamine uptake, MLSMR; LLC-PK1 hDAT cells, [14C]-dopamine uptake with cocaine IC80; actives deviate in either direction; B-score at 10 µM; 110,000 tested, 1.3% active;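 active = Z score or B-score, a plate-position-corrected score, falls beyond the plate's 99.7% confidence bounds, in either direction; inactive = both scores lie inside the 99.7% bounds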;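 note: scored against the spread of the other compound wells on the same plate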
Target sequence (Q01959 whole entry, looked up): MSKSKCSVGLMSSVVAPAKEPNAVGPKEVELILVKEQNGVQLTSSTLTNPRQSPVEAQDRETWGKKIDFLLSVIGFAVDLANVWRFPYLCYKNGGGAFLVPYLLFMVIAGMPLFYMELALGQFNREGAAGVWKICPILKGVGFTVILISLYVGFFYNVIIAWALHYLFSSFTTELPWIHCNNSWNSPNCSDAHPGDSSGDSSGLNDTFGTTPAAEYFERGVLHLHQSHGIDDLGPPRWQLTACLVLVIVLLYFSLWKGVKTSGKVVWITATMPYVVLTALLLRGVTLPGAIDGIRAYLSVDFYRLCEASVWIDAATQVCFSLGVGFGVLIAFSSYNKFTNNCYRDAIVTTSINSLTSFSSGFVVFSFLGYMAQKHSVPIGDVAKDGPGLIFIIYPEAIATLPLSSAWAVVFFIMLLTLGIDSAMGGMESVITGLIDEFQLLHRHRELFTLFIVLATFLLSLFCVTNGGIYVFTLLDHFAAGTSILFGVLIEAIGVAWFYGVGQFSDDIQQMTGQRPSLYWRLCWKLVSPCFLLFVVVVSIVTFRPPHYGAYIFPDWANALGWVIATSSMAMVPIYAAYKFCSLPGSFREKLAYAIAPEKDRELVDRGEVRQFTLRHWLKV
SDO1 yeast rescue: growth rescue of sdo1-depleted yeast, primary screen, S. cerevisiae, bone marrow failure model | S. cerevisiae sdo1-depleted JHY4D growth rescue, OD600 30 h; hits give high values; pdr5 snq2 efflux-pump mutant strain | z-score at 10 µM | 140,000 tested, 0.21% active;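 active = z-score above 3 at both the 24 hr and the 30 hr optical density reads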;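 note: z-score against mean and SD of all compound wells on the same plate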
Plk1 PBD FP: Plk1 polo box domain binding inhibitors, primary screen, biochemical, fluorescence polarization | 97,000 tested, 0.13% active | Plk1 PBD phosphopeptide binding | AID 693, 2007 | Serine/threonine-protein kinase PLK1 (Homo sapiens), P53350 | inhibition, %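 (tested at about 20 µM)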; in the data active = inhibition above about 34%, passing the limit was not always enough
PLK1 inh: human PLK1 kinase inhibitors, primary screen, biochemical, TR-FRET; recombinant PLK1 kinase, TR-FRET peptide phosphorylation; inhibition, % at 10 µM; 97,000 tested, 0.53% active;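 active = inhibition of 50% or more in the single-concentration screen; inactive = inhibition below 50%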;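 note: 0% = DMSO max control and 100% = H-89 dihydrochloride min control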
Cav3 T inh: Cav3.2 calcium influx blockers – cell-based, Fluo-4 calcium fluorescence, FDSS, MLSMR library, primary screen; Voltage-dependent T-type calcium channel subunit alpha-1H (Homo sapiens), O95180; Cav3.2-expressing cells; hits give low values; B-score at 10 µM; 100,000 tested, 4% active; AID 449739, 2010;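 active = single-dose well whose peak fluorescence ratio is a statistical outlier from its plate by either plate-standardised score or position-corrected B-score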
PTK2B oligo ant: antagonists of Pyk2 self-association, primary screen, Q293 cells, FERM NanoBiT luminescence, HTS; AID 1347419, 2020; z-score (the deposit names both 25 µM and 10 µM); Protein-tyrosine kinase 2-beta (Homo sapiens), Q14289; 99,000 tested, 0.83% active; hits give low values;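 active = Z-score of -3 or lower, scaled per plate to the spread of control and sample wells; inactive = z-score above -3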;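 note: negative z-score means lost luminescence so less FERM oligomerization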
Starred values were filed as active, the others as inactive; . = no result shown.

SMILES	hDAT+cocaine	SDO1 yeast rescue	Plk1 PBD FP	PLK1 inh	Cav3 T inh	PTK2B oligo ant
CC(=O)Oc1cc2oc(=O)c3c(c2cc1Cl)CCC3	5.6*	-0.59	18	-4	0.72	1.3
COc1ccc(Cc2nnc(SCc3c(C)noc3C)n2C2CCCCC2)cc1OC	0.1	-0.79	-8	-4	-0.048	0.63
CCN(Cc1cc(=O)n2ccsc2n1)c1cccc2ccccc12	.	-0.86	.	.	.	.
Cn1c(O)c(C2=c3ccccc3=NC2=O)[nH]c1=S	.	-0.08	.	.	.	.
CCCC(O)(c1ccc(Cl)cc1)C(CN1CCOCC1)c1ccccc1 (stereo not given)	-2.8*	-2.3	2	-3	-1.2	.
COc1ccc(S(=O)(=O)N2CCC(C(=O)NCc3ccccn3)CC2)cc1OC	0.21	0.25	-2	-9	0.22	0.7
O=C(Nc1ccc(Cl)c(Cl)c1)Nc1nnc(CSc2ccccc2)s1	.	0.94	.	.	.	.
CCOC(=O)Cc1cc(-c2ccc(F)cc2)nc2ccc3ccccc3c12	.	7.8	.	.	.	.
O=C(c1ccccn1)N1N=C2/C(=C/c3ccc(F)cc3)CCCC2C1c1ccc(F)cc1 (stereo not given)	.	-0.6	.	.	.	.
COc1ccc(NC(=S)N2CCNC(=O)C2CC(=O)Nc2cccc(Cl)c2C)cc1 (stereo not given)	.	1	.	.	.	.
COc1ccc(-c2nn(-c3ccccc3)cc2/C=N/N2C(=O)CSC2=S)cc1	-0.12	-2	6	-7	-2.3	-0.86
CCN1CCN(C(=O)c2ccc(COc3ccc(Cl)cc3)o2)CC1	1.2	0.85	0	-5	1.1	0.05
CCOC(=O)C1=C(CNCc2ccc(C)cc2)NC(=O)NC1c1ccc(OC)cc1 (stereo not given)	0.73	0.22	-6	-10	-4.7*	-0.31
CC1(C)Nc2ccccc2N(CC(=O)N2CCCCC2)C1=O	1.4*	0.62	5	-22	0.43	1.1
CC(C)(C)c1cc(C(F)(F)F)nc(SCCCNC(=O)c2ccco2)n1	0.2	-0.72	-4	-43	-4.6*	-0.07
O=C(CCCC(=O)N1CCCc2ccccc21)N1CCCc2ccccc21	2.7*	0.25	1	-2	-2.2	-0.46
Cc1cc(=O)oc2cc(OS(C)(=O)=O)ccc12	.	0.93	.	.	.	.
Cc1ccccc1NC(=O)CSc1nc(N)c(C#N)c(-c2cccs2)c1C#N	0.077	0.32	2	-242	0.51	-3.7*
O=C(Nc1ccccc1)C1=C(O)CC(c2ccc(Cl)cc2)N2CCN=C12 (stereo not given)	.	-2	.	.	.	.
O=S(=O)(c1cc(-c2nnc(-c3ccc(Br)cc3)o2)ccc1Br)N1CCCCCC1	3.3*	0.25	-5	-15	-1.9	1.4
CCN(CC(=O)Nc1cccc(OC)c1)c1ncnc2sc(C)c(C)c12	.	-0.68	.	.	.	.
CC(C)Nc1nnc(Sc2ccc(Cl)cc2[N+](=O)[O-])s1	.	-1.4	.	.	.	.
COc1ccccc1/C=C(/C(=O)OCC(=O)Nc1cc(C)ccc1C)c1ccccc1	.	-1.1	.	.	.	.
COc1ccc2c(c1)c(=O)c(C(=O)c1ccccc1)cn2Cc1ccc(C)cc1	-0.72	-0.62	.	.	-5.5*	.
COC(=O)C1=C(C(=O)OC)[C@@H]2N(C)c3ccc(OC)cc3[C@@]23C[C@@H](C(=O)OC)N(C(=O)COCc2ccccc2)C3=N1	0.24	.	.	.	-0.034	.
SMILES	hDAT+cocaine	SDO1 yeast rescue	Plk1 PBD FP	PLK1 inh	Cav3 T inh	PTK2B oligo ant
CC(=O)c1sc2nc(-c3cccs3)ccc2c1N	-0.51	-0.66	-36	-12	-1.8	0.35
CCCN1C(=O)/C(=C/C=C2\N(CC)c3ccccc3C2(C)C)SC1=S	-1.3	-1	-224	-21	-4.5*	-3*
O=C(c1cc2ccccc2oc1=O)N(Cc1ccccc1)Cc1ccc2c(c1)OCO2	0.41	-1.4	-20	0	-6.1*	-3.1*
COc1ccc(OC)c(/C=N/NC(=O)CNC(=O)c2ccc(S(=O)(=O)N3CCOCC3)cc2)c1	.	0.94	.	.	.	.
N#Cc1c(-c2ccco2)cc(-c2cccnc2)nc1N	0.15	0.62	36	55*	0.1	1.2
CCC(CC)n1[nH]c(=O)c2c(C)cc(C)nc21	-0.54	1.2	38	-5	0.27	0.68
CCCC1=Nc2cc(C(=O)NCCCOCC)ccc2Sc2ccccc21	-1.6	-0.52	-18	-10	-6*	-0.41
O=C(CSc1nnc(-c2cccs2)n1Cc1ccccc1)NCc1ccc2c(c1)OCO2	2.1	-0.89	0	-2	-4.7*	-0.94
C=CCSC(=C(C#N)C#N)c1cc2c([nH]1)CCCC2	-0.051	-1.9	-7	-3	-6.3*	0.34
Cn1cccc1/C=C1\SC(=S)N(NC(=O)c2cccc(Cl)c2)C1=O	.	-1.2	.	.	.	.
O=C1N[C@@H](Cc2cn(S(=O)(=O)c3c(F)c(F)c(F)c(F)c3F)c3ccccc23)C(=O)N[C@H]1Cc1ccccc1	-1.3	.	.	.	0.39	.
COc1ccc(C2C(Oc3ccccc3C)C(=O)N2Cc2ccc(F)cc2)cc1OC (stereo not given)	-0.32	-1.2	2	-8	-4.7*	0.51
CCn1nccc1C(=O)Nc1cc(Cl)cc(Cl)c1	1.5	-1.8	-5	-4	-3.8*	-0.05
CCCn1c(SCC(=O)Nc2nonc2C)nnc1-c1ccoc1C	-0.11	0.67	-4	-5	1.1	0.34
Cc1cc(C)nc(SCc2nnc(SCC(=O)Nc3nc(-c4ccccc4)cs3)n2-c2ccccc2)n1	1.2	-1.4	-1	1	-8.4*	-0.25
O=C(Nc1nc2ccccc2n1CCN1CCCCC1)c1ccco1	0.97*	0.49	12	-7	-0.52	0.33
CC(C)c1nc(SCc2c(F)cccc2Cl)c2c(=O)n(C)c(=O)n(C)c2n1	3.3*	0.28	-8	-5	-1.9	.
CCOc1cc(NC(=O)C2CC2)c(OCC)cc1NC(=O)c1ccccn1	-1.5	-0.07	23	-6	0.66	-3.2*
Cc1ccc(C)c(N2CCN(S(=O)(=O)c3ccc4c(c3)OCCO4)CC2)c1	1	-0.09	3	-1	-1.8	-3.9*
S=C(Nc1ccccn1)c1ccccn1	2.4*	-0.14	-34	-7	.	0.04
Cc1nn(-c2ccc(F)cc2)c(Cl)c1/C=C/C(=O)OCC(=O)Nc1c(F)c(F)c(F)c(F)c1F	.	0.23	.	.	.	.
Cc1ccc(OCc2nc(C#N)c(N3CCN(Cc4ccccc4)CC3)o2)cc1	-1.3	-1.9	-7	-10	-5.9*	1.2

Source: PubChem BioAssay
